93 compounds from PubChem BioAssay AID651815 (National Center for Advancing Translational Sciences (NCATS), 2012) can be followed below.

About 1,100 (52%) of roughly 2,100 compounds were called active. About 29% were inconclusive and are not listed. Calls come from the whole dose curve; as a rule, active = well fitted inhibition curve with a large enough effect; inconclusive = small, poorly fitted or top-dose-only effect; inactive = no such curve, though single readings can be large or run the other way. The set was probably picked from earlier hits. Some of the results follow.
Potency is the fitted concentration of half-maximal effect.

Sequence of DNA dC->dU-editing enzyme APOBEC-3F (Homo sapiens) (Q8IUX4 whole entry, looked up): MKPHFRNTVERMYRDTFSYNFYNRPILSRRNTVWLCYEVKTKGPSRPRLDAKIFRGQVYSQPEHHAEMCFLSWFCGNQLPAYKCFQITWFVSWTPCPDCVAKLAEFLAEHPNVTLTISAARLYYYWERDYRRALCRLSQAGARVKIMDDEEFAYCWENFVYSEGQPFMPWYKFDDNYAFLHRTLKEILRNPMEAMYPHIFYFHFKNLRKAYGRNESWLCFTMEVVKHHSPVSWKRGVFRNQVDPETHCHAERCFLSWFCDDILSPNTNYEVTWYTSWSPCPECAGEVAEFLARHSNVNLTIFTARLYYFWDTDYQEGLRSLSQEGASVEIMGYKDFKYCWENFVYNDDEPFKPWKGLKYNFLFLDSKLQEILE

The target of the assay is DNA dC->dU-editing enzyme APOBEC-3F (Homo sapiens) (UniProt Q8IUX4). Briefly: qHTS for inhibitors of Vif-A3F interactions: Cherry picks counterscreen. Note: nearly all actives have a fitted effect of over 65% in size. The settings on record: HeLa A3F-eYFP/Vif cells, eYFP fluorescence, 24 h; series mostly up to 46.1 µM. An outline of the steps:
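Rescue of Vif-driven A3F-eYFP degradation read as cellular eYFP fluorescence after 24 h compound exposure (several concentrations) in stable HeLa cells; MG132 (2 mM stock) as positive control.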
Background: In qHTS, concentration-response curves come from the screen itself.
For the compound `Cc1ccc2[nH]c(C)c(/C=C/c3cc[n+](C)cc3)c2c1`, the Potency is 1.77 µM (active).

Consider `O=C(NCCN1C(=O)S/C(=C\c2ccc(OC(F)F)cc2)C1=O)c1cnccn1`, for which the Potency was 7.04 µM (active).

For `C/C(CCc1ccc2c(c1)OCO2)=N\NC(=S)NC(C)C`, the Potency result was “inactive”.

As for `CCOc1cc(/C=C2\CN(C)C/C(=C\c3ccc(O)c(OCC)c3)C2=O)ccc1O`, the Potency was 2.5 µM (active).

Consider `CN(/N=C/c1ccc(-c2ccc([N+](=O)[O-])cc2)o1)c1ccccc1`, for which the Potency is 1.46 µM (active).

Regarding `CCN1/C(=C/c2cc[n+](C)cc2)C=Cc2cc(C)ccc21`, the Potency is 18.4 µM (active).

Turning to `Cn1cccc1/C=C1\SC(=Nc2ccc(O)cc2)NC1=O`, the Potency is 6.27 µM (active).

Consider `COC(=O)c1cc(Nc2nc3ccccc3nc2NS(=O)(=O)c2ccc(C)cc2)ccc1Cl`, for which the Potency was 18.4 µM (active).

Turning to `O=C(Nc1cc(=O)[nH]c(=O)[nH]1)c1cc(Cl)ccc1Cl`, the Potency was 8.86 µM (active).

Consider `CN(C)S(=O)(=O)c1ccc2c(c1)/C(=C/c1cc3c([nH]1)CCCC3)C(=O)N2`, for which the Potency was 2.23 µM (active).

As to `Cc1ccc(/C=C2/NC(=O)N(Cc3ccccc3F)C2=O)s1`, the Potency was 4.11 µM (active).

Consider `CCOC(=O)Nc1cc2c(c(N)n1)N=C(c1ccccc1)CN2`, for which the Potency is 0.116 µM (active).

Take `Cc1ccc2nc(SCC(=O)Nc3ccc4sc(C)nc4c3)c(C#N)cc2c1`: the Potency is 16.4 µM (active).

Regarding `O=C(/C=C/c1ccco1)NC(=S)Nc1cccc(-c2nc3ccccc3o2)c1`, the Potency was 4.98 µM (active).

In the case of `CCN1C(=O)/C(=C/C=C2\N(CC)c3cc(S(=O)(=O)N(C)C)ccc3N2c2ccccc2)SC1=S`, the Potency is 6.27 µM (active).

On to `CCOC(=O)c1c(Nc2ccc(Cl)cc2)sc(/C=C2\C=Nc3ccccc32)c1O`, for which the Potency is 14.6 µM (active).

Take `Cc1c(C(=O)C(=O)N2CCCc3ccccc32)c2ccccc2n1C`: the Potency is 8.86 µM (active).

For the compound `CN(C)c1ccc(/C=C/c2ccnc3cc(Cl)ccc23)cc1`, the Potency is 2.91 µM (active).

As for `O=C(Nc1nc(NC(=O)c2ccco2)n(-c2ccccc2)n1)c1ccccc1`, the Potency result was “inactive”.

On to `CC(=O)Nc1cccc(-c2ccnc3c2CC(C)(C(=O)NCc2ccccc2)O3)c1` (stereo not drawn), for which the Potency is 2.8 µM (active).

As for `Cc1cccc2cc3c(N)c(C(=O)Nc4ccc(N5CCOCC5)cc4)sc3nc12`, the Potency was 12.5 µM (active).

Regarding `C[n+]1ccc(/C=C/c2c[nH]c3ccccc23)cc1`, the Potency is 6.51 µM (active).

Regarding `O=C(NC1CCCCC1)c1cccc2c1C(=O)c1ccc(N3CCC(Cc4ccccc4)CC3)cc1S2(=O)=O`, the Potency is 15.8 µM (active).

In the case of `O=C(O)CCCN1C(=O)/C(=C\C(Cl)=C\c2ccccc2)SC1=S`, the Potency was 7.04 µM (active).

Take `CCOC(=O)c1c(CC(C)C)csc1/N=C/C1C(=O)CCCC1=O`: the Potency entry was “inactive”.

On to `CCOC(=O)CSc1nc2c(c(=O)[nH]1)C(C)(CC)Cc1ccccc1-2` (stereo not drawn), for which the Potency was 5.8 µM (active).

Take `COc1ccc(-c2coc3cc4oc(=O)cc(-c5ccccc5)c4cc23)cc1F`: the Potency was 1.98 µM (active).

For `O=C(c1ccc(CS(=O)c2ccccc2Cl)o1)N1CCN(c2ccccc2F)CC1` (stereo not drawn), the Potency was 1.84 µM (active).

On to `C/C(CCC(C)C)=N\NC(=S)NCc1ccccc1`, for which the Potency entry was “inactive”.

Take `CCOC(=O)c1[nH]c(C)c(C(=O)Nc2cc(OC)ccc2OC)c1C`: the Potency was 1.77 µM (active).

For the compound `CC(C)NC(=S)N/N=C/c1sc(N2CCCCC2)nc1-c1cccs1`, the Potency result is “inactive”.

Take `CC1(C)Cc2nc3sc4c(=O)n(CC(=O)NCc5ccccc5)cnc4c3cc2CO1`: the Potency is 2.23 µM (active).

`O=C(NCc1ccco1)c1cccc2c1C(=O)c1ccc(N3CCC(Cc4ccccc4)CC3)cc1S2(=O)=O`: the Potency was 20.6 µM (active).

Regarding `COc1cc(/C=C2\SC(=S)N(NC(=O)c3ccccc3OC)C2=O)ccc1O`, the Potency result was “inactive”.

On to `Fc1ccc2nc3[nH]c4ccccc4c3nc2c1`, for which the Potency was 0.886 µM (active).

Consider `O=[N+]([O-])c1ccccc1S(=O)(=O)Nc1ccc(-c2ccc(N3CCOCC3)nn2)cc1`, for which the Potency entry was “inactive”.

With `Cc1ccc2c(c1)sc(-c1ccc(N(C)C)cc1)[n+]2C`, the Potency is 14.6 µM (active).

Turning to `COc1ccc(OC)c(NC(=O)Cn2cnc3onc(-c4ccc(Cl)cc4)c3c2=O)c1`, the Potency result was “inactive”.

For the compound `CCOc1ccccc1N1CC(c2nc3ccccc3n2Cc2c(C)cc(C)cc2C)CC1=O` (stereo not drawn), the Potency entry is “inactive”.

In the case of `CCCC1=Nc2cc(C(=O)NCc3ccco3)ccc2Sc2ccccc21`, the Potency was 1.98 µM (active).

With `CCN(CC)c1ccc2cc(-c3nnc(-c4cccc(Cl)c4)o3)c(=O)oc2c1`, the Potency was 0.206 µM (active).

Regarding `Cc1ccc(S(=O)(=O)N2CCCCC2CCNC(=O)C(=O)NCc2ccco2)cc1` (stereo not drawn), the Potency is 14 µM (active).

Turning to `Cc1ccc(/C=N/NC(=O)c2cc(C)oc2C)cc1`, the Potency was 7.04 µM (active).

For `Cc1cc(N/N=C/c2ccc(O)cc2O)nc(-n2nc(C)cc2C)n1`, the Potency result is “inactive”.

As for `Cc1nnc(NC(=O)c2sc3nc(-c4cccs4)cc(C(F)(F)F)c3c2N)s1`, the Potency is 6.51 µM (active).

Turning to `CN1CCCc2cc(/C=C/c3ccnc4ccccc34)ccc21`, the Potency was 2.59 µM (active).

Regarding `COc1ccc(-c2csc(NC(=S)NC(=O)/C=C/c3ccco3)n2)cc1Br`, the Potency is 6.27 µM (active).

Consider `CCOc1cc(-c2nnc(SCC(=O)NCc3ccccc3)nc2-c2ccc(OC)c(OCC)c2)ccc1OC`, for which the Potency was 2.31 µM (active).

For the compound `COc1ccc2nc3ccccc3nc2c1NC(=O)c1ccc(Cl)cc1`, the Potency was 23.1 µM (active).

Regarding `C1=Cc2ccccc2/C1=C\c1cc2c3c(c1)CCCN3CCC2`, the Potency was 16.4 µM (active).

With `CCCCN1C(=O)/C(=C2/Sc3ccccc3N2C)S/C1=N\c1ncn[nH]1`, the Potency was 20.6 µM (active).

As for `Cc1ccc2ccc3cc(C(=O)Nc4ccc(C)c(F)c4)nc3c2[nH]1`, the Potency was 18.4 µM (active).

For `CCC(C)[C@H](NC(=O)N1CC(=O)Nc2ccccc21)C(=O)Nc1ccccc1C` (stereo partly drawn), the Potency was 15.8 µM (active).

As to `Cc1cccc2cc3c(N)c(C(=O)N4CCCc5ccccc54)sc3nc12`, the Potency is 20.6 µM (active).

For `COc1ccc(C2=CC(c3ccc(N(C)C)cc3)n3nnnc3N2)cc1` (stereo not drawn), the Potency is 16.4 µM (active).

Take `Cc1cc(C)c2cc3c(N)c(C(=O)Nc4c(C)[nH]c(=O)[nH]c4=O)sc3nc2c1`: the Potency was 18.4 µM (active).

Take `COc1ccc2nc(C)cc(SCC(=O)N/N=C/c3cccc4ccccc34)c2c1`: the Potency was 6.27 µM (active).

Consider `CCc1ccc2nc(N(CCCN(C)C)C(=O)c3ccc(S(=O)(=O)N(C)C4CCCCC4)cc3)sc2c1`, for which the Potency result was “inactive”.

As for `Cc1ccc(F)c(S(=O)(=O)NC(=O)C2(C)CCN2C(=O)Cc2ccc(Cl)cc2Cl)c1` (stereo not drawn), the Potency entry was “inactive”.

Turning to `COc1ccc(N=Cc2c(O)n(-c3cccc(C)n3)c(=O)c3ccccc23)c(OC)c1`, the Potency was 23.1 µM (active).

In the case of `C=CCNC(=S)N/N=C(\C)c1ccc(OC)cc1`, the Potency result was “inactive”.

As for `N#Cc1ccc(-c2cccs2)nc1SCc1c(F)cccc1Cl`, the Potency is 3.66 µM (active).

On to `COCCNC(=S)N/N=C(\C)c1ccc(OC(F)F)cc1`, for which the Potency entry was “inactive”.

For `Cc1nc2c3cc(F)ccc3n(Cc3ccccc3)c2s1`, the Potency was 6.27 µM (active).

Turning to `CCCCOc1ccc(/C=C/C2=CC(C)(C)NC(=S)N2)cc1OCC`, the Potency entry is “inactive”.

Consider `CC(=O)Nc1ccc2c(c1)Cc1ccc(Cl)cc1-2`, for which the Potency result was “inactive”.

With `CN1/C(=C\C=C(C#N)C#N)C(C)(C)c2ccccc21`, the Potency is 16.4 µM (active).

`COCCNC(=O)C(=O)Nc1ccc2c(c1)N(S(=O)(=O)c1cccs1)CCC2`: the Potency is 2.23 µM (active).

Take `CCc1cc(/C=C/c2ccnc3ccccc23)ccc1N(C)C`: the Potency is 20.6 µM (active).

As to `Cn1c(=O)c2cc(NC(=O)Cc3cccc4ccccc34)ccc2n1-c1ccccc1`, the Potency was 7.04 µM (active).

`O=C(C[n+]1cccc2cc(Cl)ccc21)c1ccc2ccccc2c1`: the Potency was 20.6 µM (active).

Take `COc1ccc(-c2cc3ccccc3oc2=O)cc1NC(=S)NC(=O)c1ccc2c(c1)OCCO2`: the Potency was 6.51 µM (active).

`COc1ccc(-c2cnc3c(NC=O)cc(-c4ccccc4)cn23)cc1OC`: the Potency is 1.77 µM (active).

Regarding `O=C(c1ccccc1)c1c2c(cc3sc4ccccc4[n+]13)-c1cccc3cccc-2c13`, the Potency is 17.7 µM (active).

Consider `CC(C)n1cnc2c(NCc3ccccc3)cc(N[C@H](C)CO)cc21`, for which the Potency was 14 µM (active).

Turning to `CCOC(=O)/C=c1/s/c(=C/c2ccc3cc(OC)ccc3c2)c(=O)n1CC(=O)NCC1CCCO1` (stereo not drawn), the Potency is 18.4 µM (active).

As to `CC(=O)c1cccc(-c2ccnc3c2CC(C(=O)NCc2ccc(F)c(F)c2)O3)c1` (stereo not drawn), the Potency was 3.96 µM (active).

As for `Cc1ccc(O)c(Nc2c3ccccc3nc3ccccc23)c1`, the Potency result is “inactive”.

Turning to `O=C(N/N=C/c1ccc(-c2ccc([N+](=O)[O-])cc2)o1)[C@H]1C[C@@H]1c1ccccc1`, the Potency result is “inactive”.

Regarding `CC(=O)Oc1ccc(N2C(=O)c3cccc4c([N+](=O)[O-])ccc(c34)C2=O)cc1`, the Potency entry is “inactive”.

Regarding `COc1ccc(/C=N/NC(=O)c2cccnc2)cc1COc1ccc(NC(C)=O)cc1`, the Potency was 12.5 µM (active).

Take `CC(C)c1ccc(NC(=O)Nc2cnccn2)cc1`: the Potency was 17.7 µM (active).

As for `CN(C)c1ccc(/C=C/c2ccnc3c(Cl)ccc(Cl)c23)cc1`, the Potency was 5.17 µM (active).

For the compound `CCOC(=O)Cn1c(=O)c(-c2cc(Br)ccc2N)nc2ccccc21`, the Potency was 11.6 µM (active).

With `COc1cc(/C=C2/SC(=S)N(CCC(=O)Nc3ccccc3)C2=O)cc(OC)c1OC`, the Potency is 23.1 µM (active).

With `CN1C2CCC1/C(=C\c1ccccc1)C(=O)/C2=C\c1ccccc1`, the Potency is 15.8 µM (active).

On to `COC(=O)C1CCC(=O)N1C(c1ccc(OC)cc1)c1cc(OC)c(OC)c(OC)c1` (stereo not drawn), for which the Potency was 0.79 µM (active).

In the case of `CCOc1ncccc1C(=O)NCc1ccc(OC)cc1`, the Potency is 8.86 µM (active).

For `Cn1c(=S)c2[nH]c(SCCN3CCCC3)nc2n(C)c1=O`, the Potency result is “inactive”.

As to `Cc1cc(C)cc(NC(=S)NC(=O)C2CC2)c1`, the Potency result was “inactive”.

As for `N#Cc1c(C(F)(F)F)cc(-c2ccco2)nc1SCc1ccccn1`, the Potency is 16.4 µM (active).

In the case of `CCN(Cc1ccccc1)c1ccc(/C=C/c2nccc3ccccc23)cc1`, the Potency is 20.6 µM (active).

`Cc1ccc(N=Cc2c(O)n(-c3nccs3)c(=O)c3ccccc23)c(C)c1`: the Potency result is “inactive”.
